These results are taken from PubChem BioAssay AID1508637 (National Center for Advancing Translational Sciences (NCATS), 2021).

Records with an inconclusive call do not appear. Unmarked numbers belong to inactive results. Activity calls are given as the source filed them. The call rests on the fitted dose curve; in most records, active means well fitted inhibition curve with a large enough effect; inconclusive means small, poorly fitted or top-dose-only effect; inactive means flat fitted curve, though single readings scatter. Non-standard residues stand in square brackets, D forms with d. Residues, ends and D or L forms follow the SMILES beside them. *: point of attachment. Cbz = O=C(OCc1ccccc1)*; Nva = CCC[CH](N)C(=O)O

A short description of this test: qHTS for characterization and localization of zebrafish homologs of the human ABCB1 multidrug transporter: empty vector transfected cells. To be noted: empty vector transfected control cells, CellTiter-Glo luminescence viability, 72 h; series mostly up to 46.1 µM; activity change, negative = inhibition: at the top concentration. The text has this:
The zebrafish has emerged as a potential model to study the blood-brain barrier (BBB) given its similarities with mammalian systems. However, little information has been available with regard to homologous ATP-binding cassette transporters expressed at the zebrafish BBB. Two transporters that are highly expressed at the human BBB are P-glycoprotein (P-gp, encoded by the ABCB1 gene) and ABCG2 (encoded by the ABCG2 gene). In this study, we focus on characterization of P-gp homologs in the zebrafish, which has two genes that are homologous to human ABCB1 - abcb4 and abcb5. We generated stably-transfected cell lines to determine their substrate specificities. […] Zebrafish abcb4 also colocalized with claudin 5 expression in brain endothelial cells.
A high-throughput screen was performed as previously described on empty vector transfected cells, P-gp-overexpressing MDR-19 cells and cells transfected with full-length zebrafish abcb4 (ZF Abcb4) or abcb5 (ZF Abcb5). Briefly, cells were plated into 1536-well plates at a density of 500 cells/well in 5 uL media. P-gp substrate compounds (approximately 90) selected from our previous study were then added at varying concentrations using a 1536-head pin tool (Kalypsis, San Diego, CA) and plates were incubated at 37C in 5% CO2 for 72 h. CellTiter-Glo reagent (Promega) was dispensed into the wells, incubated for 5 min and luminescence was read on a ViewLux instrument (Perkin-Elmer).
Cytotoxic compounds were defined as those that yielded a curve class of -1.1, -1.2, -2.1, -2.2, -2.3, or -2.4, a maximum response of >50% and an AC50 of < 10 uM. All compounds from screening analysis were tested in Vector (empty vector control), MDR-19 (P-gp overexpressing), zebrafish abcb4 (ZF Abcb4) and abcb5 (ZF Abcb5) expression cell lines.
1. Tobie D Lee, Olivia W Lee, Kyle R Brimacombe, Lu Chen, Rajarshi Guha, Sabrina Lusvarghi, Bethilehem G Tebase, Carleen Klumpp-Thomas, Robert W Robey, Suresh V Ambudkar, Min Shen, Michael M Gottesman, Matthew D Hall. A High-Throughput Screen of a Library of Therapeutics Identifies Cytotoxic Substrates of P-glycoprotein. Mol Pharmacol. 2019, Nov;96(5):629-640.
As for `CC1(C)CC[C@]2(C(=O)OC3OC(CO)C(O)C(O)C3O)CC[C@]3(C)C(=CCC4[C@@]5(C)CC[C@H](OC6OC(C(=O)O)C(O)C(O)C6O)C(CO)(CO)C5CC[C@]43C)[C@@H]2C1` (stereo not given in full), the Potency was 2230 nM (active).

As for `CCC(C)C(=O)OC1CC(O)C23C4OCC5(C(O)CC2C1(C)C(O)O4)C3C(=O)C(O)C1(C)C(O)(c2ccoc2)CC2OC251` (stereo not given), the Potency is 1100 nM (active).

On to `C#Cc1cccc(Nc2ncnc3cc(OC)c(OCCCCCCC(=O)NO)cc23)c1`, for which the Potency is 2960 nM (active).

Take `CCN(CC)Cc1ccc(C(=O)N(CCc2ccccc2OC)[C@@H]2CCNC2)cc1`: the “activity change, negative = inhibition” value is 0%.

Consider `C[C@@]12O[C@@H](C[C@]1(O)CO)n1c3ccccc3c3c4c(c5c6ccccc6n2c5c31)CNC4=O`, for which the Potency was 2640 nM (active).

In the case of `CN(C)CCN(C)C(=O)c1ccc(NC(=O)Nc2ccc(-c3nc(N4CCOCC4)c4ccn(CC(F)(F)F)c4n3)cc2)cc1`, the Potency was 264 nM (active).

Regarding `CC(C)C[C@H](NC(=O)[C@H](CCc1ccccc1)NC(=O)CN1CCOCC1)C(=O)N[C@@H](Cc1ccccc1)C(=O)N[C@@H](CC(C)C)C(=O)[C@@]1(C)CO1`, the Potency was 46.9 nM (active).

Consider `CN(C)C/C=C/C(=O)Nc1cccc(C(=O)Nc2ccc(Nc3nccc(-c4cccnc4)n3)cc2)c1`, for which the Potency was 18700 nM (active).

Regarding `Cc1cc(Nc2cc(NC(=O)c3c(Cl)cccc3Cl)ccn2)nc(N)n1`, the Potency is 4180 nM (active).

For the molecule `CCn1nnc2c(N3CCOCC3)nc(-c3ccc(NC(=O)Nc4ccc(C(=O)N5CCN(C)CC5)cc4)cc3)nc21`, the Potency is 332 nM (active).

`C/C=C1/NC(=O)C2CSSCCC=CC(CC(=O)NC(C(C)C)C(=O)N2)OC(=O)C(C(C)C)NC1=O` (stereo not given): the Potency is 52.6 nM (active).

Regarding `CC[C@@H]1C(=O)N(C)c2cnc(Nc3ccc(C(=O)NC4CCN(C)CC4)cc3OC)nc2N1C1CCCC1`, the Potency is 46.9 nM (active).

On to `C[C@@H](Oc1cc(-n2cnc3ccc(CN4CCN(C)CC4)cc32)sc1C(N)=O)c1ccccc1C(F)(F)F`, for which the Potency is 37.2 nM (active).

Turning to `COc1cc(C(=O)NC2CCN(C)CC2)ccc1Nc1ncc2c(n1)N(C1CCCC1)CC(F)(F)C(=O)N2C`, the Potency is 41.8 nM (active).

For `Cc1[nH]c2ccccc2c1CCNCc1ccc(/C=C/C(=O)NO)cc1`, the Potency was 235 nM (active).

Turning to `C=CCn1c(=O)c2cnc(Nc3ccc(N4CCN(C)CC4)cc3)nc2n1-c1cccc(C(C)(C)O)n1`, the Potency was 1180 nM (active).

`CCN(CCCO)CCCOc1ccc2c(Nc3cc(CC(=O)Nc4cccc(F)c4)[nH]n3)ncnc2c1`: the “activity change, negative = inhibition” value was -7.2%.

In the case of `Cc1ccc(-c2ncn(-c3ccc(Nc4nccc(-c5cccc(N6CCOCC6)c5)n4)cc3)n2)cn1`, the Potency is 3320 nM (active).

Consider `Oc1ccc(-c2ccc(-c3cc(Nc4cccc(CNC5CC5)c4)n[nH]3)cc2)c(O)c1`, for which the Potency was 2960 nM (active).

Consider `CCCC(C=O)NC(=O)C(CC(C)C)NC(=O)C(CC(C)C)NC(=O)OCc1ccccc1` (stereo not drawn) (Cbz-Leu-Leu-[Nva]-aldehyde; configuration not given here), for which the Potency was 1480 nM (active).

With `COc1ccc(CC2C(=O)NC(C)C(=O)N(C)C3Cc4ccc(cc4)Oc4cc(ccc4OC4OC(CO)C(O)C(O)C4O)CC(C(=O)NC(C)C(=O)NC(C)C(=O)N2C)N(C)C3=O)cc1` (stereo not given), the Potency was 88.8 nM (active).

Take `CCC1=CC2CN(C1)Cc1c([nH]c3ccccc13)[C@@](C(=O)OC)(c1cc3c(cc1OC)N(C)[C@H]1[C@@](O)(C(=O)OC)[C@H](OC(C)=O)[C@]4(CC)C=CCN5CC[C@]31[C@@H]54)C2` (stereo not given in full): the Potency is 105 nM (active).

As for `Cc1cc(Nc2cc(N3CCN(C)CC3)nc(Sc3ccc(NC(=O)C4CC4)cc3)n2)n[nH]1`, the Potency was 6620 nM (active).

As to `CC(C)(C)c1cnc(CSc2cnc(NC(=O)C3CCNCC3)s2)o1`, the Potency is 1080 nM (active).

Turning to `COCCn1c2c([n+](Cc3cnccn3)c1C)C(=O)c1ccccc1C2=O`, the Potency is 16.6 nM (active).

For `C[C@@H]1O[C@@H](O[C@H]2[C@@H](OC(=O)[C@]34CCC(C)(C)CC3C3=CCC5[C@@]6(C)C[C@H](O)[C@H](O[C@@H]7O[C@H](CO)[C@@H](O)[C@H](O)[C@H]7O[C@@H]7OC[C@@H](O)[C@H](O)[C@H]7O)[C@@](C)(C(=O)O)C6CC[C@@]5(C)[C@]3(C)CC4)OC[C@H](O)[C@@H]2O)[C@H](O)[C@H](O)[C@H]1O[C@@H]1OC[C@@H](O)[C@H](O)[C@H]1O` (stereo not given in full), the Potency is 1980 nM (active).

Turning to `CCc1c(O)cc(O)c(C(=O)c2ccc(OCCN3CCOCC3)c(OC)c2)c1CC(=O)N(CCOC)CCOC`, the Potency was 743 nM (active).

As to `CN(c1ncccc1CNc1nc(Nc2ccc3c(c2)CC(=O)N3)ncc1C(F)(F)F)S(C)(=O)=O`, the Potency is 4180 nM (active).

Take `COc1cc2c(NC3CCN(C(C)C)CC3)nc(N3CCCN(C)CC3)nc2cc1OCCCN1CCCC1`: the Potency is 16600 nM (active).

Consider `CC(=O)C1(O)Cc2c(O)c3c(c(O)c2C(OC2CC(N)C(O)C(C)O2)C1)C(=O)c1c(O)cccc1C3=O` (stereo not given), for which the Potency is 41.8 nM (active).

Take `COC[C@H](NC(=O)c1cnc(C)s1)C(=O)N[C@@H](COC)C(=O)N[C@@H](Cc1ccccc1)C(=O)[C@@]1(C)CO1`: the Potency was 166 nM (active).

Turning to `Cc1ccc(C(=O)N(CCCN)C(c2nc3cc(Cl)ccc3c(=O)n2Cc2ccccc2)C(C)C)cc1` (stereo not given), the Potency was 1180 nM (active).

As for `CC(C)C[C@@H](C=O)NC(=O)[C@H](CC(C)C)NC(=O)[C@H](CC(C)C)NC(=O)OCc1ccccc1` (Cbz-Leu-Leu-Leu-aldehyde), the Potency was 1320 nM (active).

Take `COc1cc2ncn(-c3cc(OCc4ccccc4C(F)(F)F)c(C(N)=O)s3)c2cc1OC`: the Potency was 1910 nM (active).

Turning to `Cc1cc(N)c2ccccc2[n+]1CCCCCCCCCC[n+]1c(C)cc(N)c2ccccc21`, the Potency is 5900 nM (active).

For the molecule `Cc1nc(Nc2n[nH]c3c2CN(C(=O)N[C@H](CN(C)C)c2ccccc2)C3(C)C)c2sccc2n1`, the Potency is 41.8 nM (active).

On to `N=C(N)c1ccc(OCCCCCOc2ccc(C(=N)N)cc2)cc1`, for which the Potency is 2640 nM (active).

Regarding `CCCCc1nc2cc(C=CC(=O)NO)ccc2n1CCN(CC)CC`, the Potency was 3320 nM (active).

On to `COc1cccc2c1C(=O)c1c(O)c3c(c(O)c1C2=O)C[C@@](O)(C(=O)CO)C[C@H]3O[C@H]1C[C@H](N)[C@@H](O)[C@H](C)O1`, for which the Potency is 105 nM (active).

For the molecule `CO[C@H]1/C=C/C=C/C=C/C[C@H](OC(=O)[C@@H](C)NC(=O)C2CCCCC2)[C@H](C)[C@@H](O)/C(C)=C/CCc2cc(O)cc(c2)NC(=O)C1`, the Potency is 277 nM (active).
